Entries with a potency or affinity are not part of this list. Activity calls are given as the source filed them. The rule behind the calls is not given here.
test: HIV-1 Env-mediated cell fusion inhibitors, dose response, CCR5-tropic Env (AID 2279); conditions: CCR5-tropic HIV-1 Env, reporter read-out; series mostly up to 50 µM

| SMILES | outcome |
| --- | --- |
| CC(C)S(=O)(=O)C1=NSC2=NC(=O)/C(=C\c3ccc(OC(=O)c4ccco4)cc3)C(=N)N21 | inactive |
| Oc1c(Br)cc(Br)c(/C=N/n2c(-c3ccccc3)n[nH]c2=S)c1Br | inactive |
| CC1=C(C#N)C(=O)NC(=O)/C1=C\c1ccc(-c2cc(C)c(C)cc2[N+](=O)[O-])o1 | inactive |
| CCc1oc2ccccc2c1C(=O)c1cc(Br)c(O)c(Br)c1 | inactive |
| Cc1cc(C)cc(-n2cccc2/C=C2/C(=N)N3C(=NC2=O)SN=C3S(C)(=O)=O)c1 | inactive |
| CC(C)S(=O)(=O)C1=NSC2=NC(=O)/C(=C\c3ccc(-c4cccc(C(=O)O)c4)o3)C(=N)N21 | inactive |
| O=C(O)c1[nH]c2ccccc2c1C(c1cc(Br)ccc1O)c1c(C(=O)O)[nH]c2ccccc12 | inactive |
| Cc1ccc(/C=C2\SC(=S)N(CCCC(=O)Nc3ccccc3C(=O)O)C2=O)cc1 | inactive |
| CC(C)(C)OC(=O)N1CCC(c2cc(=O)n3[nH]cc(C(=O)Nc4ccc(F)c(Cl)c4)c3n2)CC1 | inactive |
| O=C(O)/C(CC(=O)c1ccc(Cl)cc1)=N/Nc1ccc([N+](=O)[O-])cc1[N+](=O)[O-] | inactive |
| Cc1cc(/C=C2\C(=N)N3N=C(S(C)(=O)=O)SC3=NC2=O)c(C)n1Cc1ccccc1 | inactive |
| O=C(O)c1cc(NN=C2c3ccccc3-c3ccccc32)ccc1Cl | inactive |
| N#Cc1c(-c2cccs2)nc(SCc2ccc(Cl)cc2)[nH]c1=O | inactive |
| CC(c1ccccc1)N1C(=O)c2ccc(C(=O)Nc3ccc(Br)cc3C(=O)O)cc2C1=O (centres undefined) | inactive |
| O=C(O)COc1ccc(/C=C/C(=O)c2ccc(C3CCCCC3)cc2)cc1 | inactive |
| O=C(O)CN1C(=O)/C(=C\c2cccc(OCc3ccc(Cl)cc3Cl)c2)SC1=S | inactive |
| COc1ccc(C(=O)Nc2ccccc2C(=O)O)cc1NC(=O)C(c1ccccc1)c1ccccc1 | inactive |

| SMILES | outcome |
| --- | --- |
| COc1ccc(OC)c(/C=C2\SC(=S)N(NS(=O)(=O)c3ccc(C)cc3)C2=O)c1 | inactive |
| O=C(O)CN1C(=O)/C(=C\c2ccccc2OCc2ccc(Cl)cc2Cl)SC1=S | inactive |
| CC1=C(C(=O)OC(C)C)C(c2ccc(Cl)cc2)n2c(s/c(=C\c3ccc(OCC(=O)O)cc3)c2=O)=N1 (centres undefined) | inactive |
| COc1ccc(-c2coc3c(C)c4oc(=O)c(CCC(=O)O)c(C)c4cc23)cc1 | inactive |
| O=C(Nc1ccc(Br)cc1C(=O)O)c1ccc2c(c1)C(=O)N(Cc1ccccc1)C2=O | inactive |
| COc1cc(/C=C2/C(=O)NN(c3ccc(C)c(Cl)c3)C2=O)cc([N+](=O)[O-])c1O | inactive |
| COc1cc(Cl)cc(C(c2c(C(=O)O)[nH]c3ccccc23)c2c(C(=O)O)[nH]c3ccccc23)c1O | inactive |
| O=C(O)CN1C(=O)/C(=C\c2cc(Br)ccc2OCc2ccc(Cl)cc2Cl)SC1=S | inactive |
| COc1ccc(C(=O)COC(=O)c2ccccc2NS(=O)(=O)c2ccc(O)c([N+](=O)[O-])c2)cc1 | inactive |
| C=CCOc1ccc(C(c2c(C(=O)O)[nH]c3ccccc23)c2c(C(=O)O)[nH]c3ccccc23)cc1 | inactive |
| Cc1cc(N2C(=O)C(O)=C(C(=O)c3cc4ccccc4o3)C2c2ccc(Cl)cc2)no1 (centres undefined) | inactive |
| CCS(=O)(=O)C1=NN2C(=N)/C(=C\c3ccc(OS(=O)(=O)c4ccccc4)c(OC)c3)C(=O)N=C2S1 | inactive |
| O=C(O)c1[nH]c2ccccc2c1C(c1c(F)cccc1Cl)c1c(C(=O)O)[nH]c2ccccc12 | inactive |
| CCOc1ccc(NC(=NCc2ccc3c(c2)OCO3)SC2CC(=O)N(c3ccc(C(=O)O)cc3)C2=O)cc1 (centres undefined) | inactive |
| COc1ccc2c(c1)cc(C(=O)N/N=C/c1c(O)c(C(=O)O)cc3ccccc13)n2C | inactive |
| O=C(CCN1C(=O)/C(=C/c2cccs2)SC1=S)Nc1ccc(C(=O)O)c(O)c1 | inactive |
| Cc1ccccc1C(=O)Nc1cccc(C(=O)N/N=C/c2cc(Cl)cc([N+](=O)[O-])c2O)c1 | inactive |
